From PubChem BioAssay AID1851 (National Center for Advancing Translational Sciences (NCATS), 2009)
Screen size: about 16,000 compounds; about 5,700 (36%) were called active. Roughly 24% stayed inconclusive and do not appear here. Calls follow the shape of the dose curve; as a rule, active = well fitted curve in the direction sought with a large enough effect; inconclusive = small, poorly fitted or top-dose-only effect, or effect the other way; inactive = no such curve, though single readings can be large or run the other way. The list shows a part of the results.

The compounds below were run against Cytochrome P450 1A2 (Homo sapiens) (UniProt P05177) (assay: Cytochrome panel assay with activity outcomes). Settings: recombinant CYP, pro-luciferin dealkylation, luminescence, p450-cyp1a2; series mostly up to 57.1 µM; activity, negative = inhibition: at the top concentration.
Chain of Cytochrome P450 1A2 (Homo sapiens) (P05177 whole entry, looked up): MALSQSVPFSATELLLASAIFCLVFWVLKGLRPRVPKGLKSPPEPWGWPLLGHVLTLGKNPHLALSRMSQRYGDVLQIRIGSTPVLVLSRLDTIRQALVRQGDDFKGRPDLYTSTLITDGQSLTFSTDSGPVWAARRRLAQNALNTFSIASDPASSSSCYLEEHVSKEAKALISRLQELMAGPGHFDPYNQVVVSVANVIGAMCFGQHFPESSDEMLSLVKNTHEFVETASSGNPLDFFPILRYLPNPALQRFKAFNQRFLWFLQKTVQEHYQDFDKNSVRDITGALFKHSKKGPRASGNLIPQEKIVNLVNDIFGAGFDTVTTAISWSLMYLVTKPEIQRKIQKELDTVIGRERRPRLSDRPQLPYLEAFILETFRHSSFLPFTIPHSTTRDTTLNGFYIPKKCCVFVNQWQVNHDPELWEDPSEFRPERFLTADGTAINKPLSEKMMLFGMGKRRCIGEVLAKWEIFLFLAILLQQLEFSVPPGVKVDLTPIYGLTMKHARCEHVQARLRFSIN
% is scaled to controls: 0 for no effect and ±100 for the full control effect.

**Q.** How did the “activity, negative = inhibition” value turn out when O=C(Nc1c2c(nn1-c1ccc(F)cc1)CS(=O)(=O)C2)C12CC3CC(CC(C3)C1)C2 was run?
**A.** -9.18% (inactive)

**Q.** With CC[C@@H]1CC(=O)N(SC[C@H](N)C(=O)O)C1=O as the compound, how does the activity, negative = inhibition read?
**A.** -14.7% [at 11.4 µM] (inactive)

**Q.** How did the AC50 turn out when CCc1n[nH]c(=S)n1/N=C/c1ccc2c(c1)OCO2 was run?
**A.** 2240 nM (active)

**Q.** How did the AC50 turn out when O=c1[nH]c(SCc2c(Cl)c(Cl)c(Cl)c(Cl)c2Cl)nc(=S)[nH]1 was run?
**A.** 1000 nM (active)

**Q.** CCOC(=O)C1=C(c2ccccc2)N=c2s/c(=C\c3cc(OC)c(OC)c(OC)c3)c(=O)n2C1c1cccs1 (configuration not stated) was tested. Which “activity, negative = inhibition” value did it give?
**A.** 0.13% (inactive)

**Q.** How did the activity, negative = inhibition turn out when C/C(CCN1CCc2nc(-c3ccccc3)c(-c3ccccc3)cc2C1)=N\OC[C@@H](O)COCc1ccco1 was run?
**A.** -6.41% [at 11.4 µM] (inactive)

**Q.** With O=C(Cn1cnc2ccccc2c1=O)NCCC(=O)Nc1ccc2c(c1)OCCO2 as the compound, how does the “activity, negative = inhibition” value read?
**A.** -28.5% (inactive)

**Q.** CCCCNN was tested. Which activity, negative = inhibition did it give?
**A.** -6.54% [at 2.29 µM] (inactive)

**Q.** c1ccc(CNc2ncncc2-c2ccoc2)cc1 was tested. Which AC50 did it give?
**A.** 5010 nM (active)

**Q.** For Cc1ccc(/C=C/c2ccc(=O)n(Cc3ccc(Cl)cc3Cl)n2)cc1, which AC50 is on record?
**A.** 10000 nM (active)

**Q.** N#Cc1cccc(-c2nc(N3CCNCC3)c3ccccc3n2)c1 was tested. Which AC50 did it give?
**A.** 2510 nM (active)

**Q.** For CN(C)c1nccc(N(Cc2ccccc2)Cc2ccccc2)c1C#N, which AC50 is on record?
**A.** 11200 nM (active)

**Q.** How did the activity, negative = inhibition turn out when C/C(CCN1CCCc2nc(C)c(C)cc21)=N\OC[C@@H](O)[C@@H]1O[C@@H]2OC(C)(C)O[C@@H]2[C@H]1O was run?
**A.** 1.1% [at 11.4 µM] (inactive)

**Q.** With C[C@@H](O)[C@H]1C(=O)N2C(C(=O)O)=C(S[C@@H]3CN[C@H](C(=O)N(C)C)C3)[C@H](C)[C@H]12 as the compound, how does the activity, negative = inhibition read?
**A.** -7.27% [at 25.6 µM] (inactive)

**Q.** Which “activity, negative = inhibition” value does the source give for CCOC(=O)C1(C(=O)O)NC(=O)CC1c1ccccc1 (configuration not stated) here?
**A.** -14.7% (inactive)

**Q.** With CC(C)(N)CO[C@H]1C[C@H]2CC[C@@]1(C)C2(C)C as the compound, how does the activity, negative = inhibition read?
**A.** -8.25% [at 11.4 µM] (inactive)

**Q.** For CC(C)(C)NC(=O)C(c1ccccn1)N(C(=O)C1CSC(=O)C1)c1ccc(F)cc1 (configuration not stated), which “activity, negative = inhibition” value is on record?
**A.** 2.02% (inactive)

**Q.** With ON(CCc1ccccn1)Cc1ccccc1 as the compound, how does the AC50 read?
**A.** 2510 nM (active)

**Q.** For COCCn1c(=O)c(-c2ccc(F)cc2)nc2cnc(N(C)C)nc21, which AC50 is on record?
**A.** 2000 nM (active)

**Q.** How did the AC50 turn out when O=C(NC(N1CCCC1)C(Cl)(Cl)Cl)c1ccccc1 (configuration not stated) was run?
**A.** 11200 nM (active)

**Q.** For COc1ccc2c3c([nH]c2c1)[C@@H]1C[C@@H]2[C@@H](C[C@H](O)[C@H](OC)[C@H]2C(=O)O)CN1CC3, which activity, negative = inhibition is on record?
**A.** -3.07% [at 25.6 µM] (inactive)

**Q.** Which “activity, negative = inhibition” value does the source give for COc1cccc(-c2cncnc2NC2CCNCC2)c1 here?
**A.** -19.7% (inactive)

**Q.** How did the “activity, negative = inhibition” value turn out when C[C@@H](C(=O)O)[C@H]1C[C@]1(C)[C@H](NC(=O)OCc1ccccc1)c1ccccc1 was run?
**A.** -16% (inactive)

**Q.** Which activity, negative = inhibition does the source give for CC1(C)S[C@@H]2[C@H](NC(=O)C(N)c3ccccc3)C(=O)N2[C@H]1C(=O)O (some centres not stated) here?
**A.** -0.0503% [at 25.6 µM] (inactive)

**Q.** For N#C/C(=C\c1ccc(Oc2ccc(C(F)(F)F)cc2[N+](=O)[O-])cc1)c1nc2ccccc2[nH]1, which “activity, negative = inhibition” value is on record?
**A.** -26.8% (inactive)

**Q.** For COc1ccc(C(=O)c2ccccc2)c(O)c1, which AC50 is on record?
**A.** 1580 nM (active)

**Q.** Which “activity, negative = inhibition” value does the source give for CCC/C=C(\CCC)C(NP(=O)(c1ccccc1)c1ccccc1)c1ccc(C(F)(F)F)cc1 (configuration not stated) here?
**A.** -7.24% (inactive)

**Q.** How did the AC50 turn out when c1csc(CNc2ncncc2-c2ccoc2)c1 was run?
**A.** 2000 nM (active)

**Q.** Which “activity, negative = inhibition” value does the source give for COc1ccc(NC(=O)c2cc3n(n2)C(C(F)(F)F)CC(c2ccc4c(c2)OCO4)N3)cc1OC (configuration not stated) here?
**A.** -4.17% (inactive)

**Q.** With NC(=O)c1ncn([C@@H]2O[C@@H](CO)[C@@H](O)[C@H]2O)c1O as the compound, how does the “activity, negative = inhibition” value read?
**A.** -1.3% (inactive)

**Q.** With CCC(c1nnnn1CCOC)N1CCN(C(=O)c2ccco2)CC1 (configuration not stated) as the compound, how does the “activity, negative = inhibition” value read?
**A.** 21.4% (inactive)

**Q.** How did the AC50 turn out when c1cncc(-c2cncnc2NCc2cccs2)c1 was run?
**A.** 316 nM (active)

**Q.** Which AC50 does the source give for ON(CCc1ccncc1)Cc1ccccc1 here?
**A.** 1000 nM (active)

**Q.** For CC(C)(C)c1ccc(OC(=O)Nc2ccc(O)c(C(=O)O)c2)cc1, which activity, negative = inhibition is on record?
**A.** 6.5% [at 2.29 µM] (inactive)

**Q.** Which AC50 does the source give for COc1ccc2oc(C(=O)c3ccccc3)c(N)c2c1 here?
**A.** 1260 nM (active)

**Q.** COCCn1c(=O)c(-c2ccccc2)nc2cnc(N(C)C)nc21 was tested. Which AC50 did it give?
**A.** 3160 nM (active)

**Q.** With CC(C)CCNC1=NCCCCC1 as the compound, how does the AC50 read?
**A.** inactive

**Q.** Which AC50 does the source give for CN1CCC(=C2c3ccccc3Sc3ccccc32)CC1 here?
**A.** inactive

**Q.** With C/C(O)=C\c1nc2ccccc2oc1=O as the compound, how does the “activity, negative = inhibition” value read?
**A.** -19.9% (inactive)

**Q.** How did the AC50 turn out when Cc1ccccc1CSc1nsc(N)n1 was run?
**A.** 14100 nM (active)

**Q.** With CC(=O)N[C@@H](CC(=O)O)C(=O)O as the compound, how does the “activity, negative = inhibition” value read?
**A.** -4.66% [at 25.6 µM] (inactive)

**Q.** With Cc1ccc(N[C@H](c2ccccc2)c2ccc3cccnc3c2O)cc1 as the compound, how does the “activity, negative = inhibition” value read?
**A.** -24.5% [at 2.29 µM] (inactive)

**Q.** For CC(C)(C)n1nnnc1C(c1cccnc1)N(Cc1ccccc1)Cc1ccco1 (configuration not stated), which “activity, negative = inhibition” value is on record?
**A.** -11.9% (inactive)

**Q.** How did the AC50 turn out when COCCn1c(=O)c(-c2ccc(Cl)cc2)nc2cnc(N(C)C)nc21 was run?
**A.** 1000 nM (active)

**Q.** How did the AC50 turn out when c1ccc(CCc2cccnc2)nc1 was run?
**A.** 398 nM (active)

**Q.** Which AC50 does the source give for CN1CCN(c2nc(-c3cccc(C#N)c3)nc3ccccc23)CC1 here?
**A.** 1580 nM (active)

**Q.** O=C(NCc1cccnc1)[C@@H]1[C@@H](C(=O)O)[C@H]2CC[C@@H]1O2 was tested. Which activity, negative = inhibition did it give?
**A.** -11% [at 11.4 µM] (inactive)

**Q.** CC(=O)OCc1c(C(F)(F)F)nn(C)c1Sc1ccccc1 was tested. Which AC50 did it give?
**A.** 15800 nM (active)

**Q.** CCCc1nnc(SCC(=O)O)n1/N=C/c1ccc2c(c1)OCO2 was tested. Which AC50 did it give?
**A.** 15800 nM (active)

**Q.** For CSc1nncn1/N=C/c1ccc2c(c1)OCO2, which AC50 is on record?
**A.** 4470 nM (active)

**Q.** O=C(COc1ccccc1-c1ccccc1)N/N=C/c1cccc2ccccc12 was tested. Which AC50 did it give?
**A.** 794 nM (active)

**Q.** With COc1cc(S(C)=O)ccc1-c1nc2ncccc2[nH]1 (configuration not stated) as the compound, how does the AC50 read?
**A.** 251 nM (active)
